Test results: PubChem BioAssay (Tox21)
Records with an inconclusive call do not appear. Active and inactive are the calls of the source. Unless noted, calls follow the shape of the full dose curve.

Tests used:
[1] = Nuclear factor erythroid 2-related factor 2/antioxidant responsive element (Nrf2/ARE) small molecule agonists: luciferase reporter gene qHTS assay in human keratinocytes (AID 1919969); also: nearly all actives have a fitted effect of over 35% in size
[2] = target: Gonadotropin-releasing hormone receptor (Homo sapiens) (UniProt P30968); test: Human gonadotropin-releasing hormone receptor (GnRHR) small molecule agonists, calcium flux assay in GnRHR-HEK293 cells (AID 1920063); also: nearly all actives have a fitted effect of over 35% in size
Summary of the method: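 We seeded human GnRHR-expressing HEK293 cells for 18 hours, loaded them with calcium dye for an hour at 37 C, added test compounds, and recorded fluorescence intensity kinetically for three minutes.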

[3] = target: KiSS-1 receptor (Homo sapiens) (UniProt Q969F8); test: Human kisspeptin (KISS1R) small molecule agonists, calcium flux assay in KISS1R-HEK293 cells (AID 1920064; active = well fitted activation curve with a large enough effect in the repeat runs)
Summary of the method: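 Kinetic calcium assay, 1 s sampling over 3 min at Ex/Em 480/540, in HEK293 cells engineered with human KISS1R; compounds delivered in DMSO after 1 h dye loading.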

[4] = G protein-coupled receptor (GPCR) small molecule agonists, calcium flux assay: HEK293 wild type cell line counter screen (AID 1920065)
Summary of the method: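 Calcium-sensitive dye, loaded 1 h at 37 C into cells cultured 18 h, reports compound-evoked calcium release as fluorescence (Ex/Em 480/540), measured over 3 min. Agonist mode; 15-point titrations, triplicate.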

[5] = p53 small molecule agonists, cell-based qHTS assay with human liver microsomes (AID 1963577)
Summary of the method: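 p53RE-bla cells, 4,000/well, compound added after 5 h, with human liver microsomes 0.5 mg/mL and NADPH 0.5 mg/mL final; 16 h at 37 C, then LiveBLAzer 2 h RT, fluorescence.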

[6] = p53 small molecule agonists, cell-based qHTS assay with rat liver microsomes (AID 1963578)
Summary of the method: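 p53RE-bla cells, 4,000/well, pre-incubated 5 h, then given compounds plus rat liver microsomes (0.5 mg/mL final) and NADPH (0.5 mg/mL final). Incubation 16 h at 37 C; beta-lactamase reporter read by LiveBLAzer fluorescence after 2 h at room temperature.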

[7] = p53 small molecule agonists, cell-based qHTS assay with human liver microsomes: qHTS cell viability counter screen (AID 1963579); also: nearly all actives have a fitted effect of over 45% in size
Summary of the method: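 p53RE-bla cells, 4,000/well, dosed 5 hours after plating, with human liver microsomes (0.5 mg/mL final) plus NADPH (0.5 mg/mL final), 16 hours at 37 C. Viability read as CellTiter-Glo luminescence after 30 min at room temperature.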

[8] = p53 small molecule agonists, cell-based qHTS assay with rat liver microsomes: qHTS cell viability counter screen (AID 1963580); also: nearly all actives have a fitted effect of over 45% in size
Summary of the method: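 Viability is assessed in parallel with the p53 reporter read: HCT-116 p53RE-bla cells receive compounds plus rat microsomes and NADPH (0.5 mg/mL final apiece), incubate 16 h at 37 C, and then CellTiter-Glo luminescence is recorded.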

[9] = p53 small molecule agonists, cell-based qHTS assay: qHTS cell viability counter screen (AID 1963581); also: nearly all actives have a fitted effect of over 45% in size
Summary of the method: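 Following 5 h attachment, HCT-116 p53RE-bla cells took up compound for 16 h at 37 C; the reporter was read with B/G FRET substrate (2 h RT), and viability then via CellTiter-Glo ATP luminescence.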

[10] = p53 small molecule agonists, cell-based qHTS assay (AID 1963582; active = well fitted activation curve with a large enough effect in the signal ratio in the repeat runs, not every such curve was filed as active; the % refers to the signal ratio)
Summary of the method: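 In this cell-based concentration-response screen, a p53 response element drives beta-lactamase; cells received DMSO-borne compounds after 5 h culture and were incubated a further 16 h before FRET substrate development.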

[11] = target: 5-hydroxytryptamine receptor 2A (Homo sapiens) (UniProt P28223); test: 5-hydroxytryptamine receptor 2A (HTR2A) small molecule antagonists, cell-based qHTS assay (AID 1963586); also: nearly all actives have a fitted effect of over 45% in size
Summary of the method: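 Antagonist-mode intracellular calcium assay: DOI (4 nM) added after 5 min compound pre-incubation at room temperature to dye-loaded HTR2A-CHO cells. Fluorescence followed for 3 min, sampled every second.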

[12] = target: Muscarinic acetylcholine receptor M1 (Homo sapiens) (UniProt P11229); test: Cholinergic receptor muscarinic 1 (CHRM1) small molecule antagonists, cell-based qHTS assay (AID 1963588); also: nearly all actives have a fitted effect of over 40% in size
Summary of the method: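 CHRM1-CHO calcium-flux assay, antagonist mode. Cells were seeded 18 h, dye-loaded 1 h at 37 C and given compound for 5 min at RT, then acetylcholine was added at 50nM. FDSS fluorescence was read 3 min; 15 concentrations, three runs.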

[13] = target: Muscarinic acetylcholine receptor M1 (Homo sapiens) (UniProt P11229); test: Cholinergic receptor muscarinic 1 (CHRM1) small molecule agonists, cell-based qHTS assay (AID 1963589); also: nearly all actives have a fitted effect of over 35% in size
Summary of the method: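 Measures agonist-induced intracellular calcium rise. Stable human CHRM1 CHO line, 1 h dye load at 37 C, compounds from DMSO, kinetic fluorescence read.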

[14] = cAMP Responsive Elements (CRE) small molecule agonists, cell-based qHTS assay (AID 1963590)
Summary of the method: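 A CRE-responsive beta-lactamase reporter in HEK 293T cells was used. Treatment ran 3 h at 37 C; detection used LiveBLAzer B/G FRET substrate for 2 h at room temperature.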

[15] = target: Beta-2 adrenergic receptor (Homo sapiens) (UniProt P07550); test: Adrenergic beta2 receptor (ADRB2) small molecule antagonists, cell-based qHTS assay (AID 1963592); also: series mostly up to about 92 µM; nearly all actives have a fitted effect of over 50% in size
Summary of the method: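 Cells (CHO, stable ADRB2 overexpression) incubated 18-20hr at 37C; compounds added from DMSO; agonist mix (1nM isoproterenol, 100uM IBMX, 25uM Ro-20-1724) added; 0.5hr RT; d2-cAMP and anti-cAMP-cryptate added; 1hr RT; 665/615 nm read.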

[16] = target: D(2) dopamine receptor (Homo sapiens) (UniProt P14416); test: Dopamine D2 receptor (DRD2) small molecule agonists, cell-based qHTS assay (AID 1963594); also: nearly all actives have a fitted effect of over 35% in size
Summary of the method: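 HEK293 cells stably expressing human DRD2, pre-treated with PDE inhibitor Ro20-1724 (0.1 mM final) and compound 10 min at room temperature, then stimulated with NKH477 (200nM […]) for 30 min. cAMP read by HTRF (665/620 nm).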

[17] = target: D(2) dopamine receptor (Homo sapiens) (UniProt P14416); test: Dopamine D2 receptor (DRD2) small molecule antagonists, cell-based qHTS assay (AID 1963595; active = well fitted inhibition curve with a large enough effect in the signal ratio in the repeat runs, with a control signal flat; the % refers to the signal ratio)
Summary of the method: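 Antagonism was scored as restored cAMP in HEK293-DRD2 cells. These cells were stimulated with 200 nM NKH477 and 12 nM quinpirole for 30 min at room temperature, in the presence of 0.1 mM Ro20-1724.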

[18] = target: 5-hydroxytryptamine receptor 2A (Homo sapiens) (UniProt P28223); test: 5-hydroxytryptamine receptor 2A (HTR2A) small molecule agonists, cell-based qHTS assay (AID 1963587); also: nearly all actives have a fitted effect of over 30% in size
Summary of the method: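 CHO cells stably expressing human HTR2A, plated 18 h, loaded with calcium dye 1 h at 37 C. Agonist mode: compounds added and intracellular calcium fluorescence recorded kinetically for 2 min at 1 sec intervals.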

[19] = cAMP Responsive Elements (CRE) small molecule antagonists, cell-based qHTS assay (AID 1963591; active = well fitted inhibition curve with a large enough effect in the signal ratio in the repeat runs, not every such curve was filed as active; the % refers to the signal ratio)
Summary of the method: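 HEK293T cells carrying a CRE-driven beta-lactamase reporter receive compound and NKH477 (0.25 uM final) for 3 h. Fluorescence from LiveBLAzer B/G FRET substrate is read after 2 h at room temperature.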
% is scaled to controls: 0 for no effect and ±100 for the full control effect.

Sequence of KiSS-1 receptor (Homo sapiens) (Q969F8 whole entry, looked up): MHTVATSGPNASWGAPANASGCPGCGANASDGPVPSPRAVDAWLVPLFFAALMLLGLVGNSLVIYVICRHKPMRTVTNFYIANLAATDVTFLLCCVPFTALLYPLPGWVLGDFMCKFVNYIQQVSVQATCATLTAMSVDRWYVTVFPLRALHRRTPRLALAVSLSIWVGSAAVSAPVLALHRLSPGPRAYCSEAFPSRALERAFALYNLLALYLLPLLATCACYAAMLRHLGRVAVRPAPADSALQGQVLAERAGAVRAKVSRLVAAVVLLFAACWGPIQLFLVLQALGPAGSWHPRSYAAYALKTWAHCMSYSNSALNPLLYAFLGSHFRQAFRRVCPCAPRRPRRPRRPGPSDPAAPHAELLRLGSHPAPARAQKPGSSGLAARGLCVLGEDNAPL
Sequence of 5-hydroxytryptamine receptor 2A (Homo sapiens) (P28223 whole entry, looked up): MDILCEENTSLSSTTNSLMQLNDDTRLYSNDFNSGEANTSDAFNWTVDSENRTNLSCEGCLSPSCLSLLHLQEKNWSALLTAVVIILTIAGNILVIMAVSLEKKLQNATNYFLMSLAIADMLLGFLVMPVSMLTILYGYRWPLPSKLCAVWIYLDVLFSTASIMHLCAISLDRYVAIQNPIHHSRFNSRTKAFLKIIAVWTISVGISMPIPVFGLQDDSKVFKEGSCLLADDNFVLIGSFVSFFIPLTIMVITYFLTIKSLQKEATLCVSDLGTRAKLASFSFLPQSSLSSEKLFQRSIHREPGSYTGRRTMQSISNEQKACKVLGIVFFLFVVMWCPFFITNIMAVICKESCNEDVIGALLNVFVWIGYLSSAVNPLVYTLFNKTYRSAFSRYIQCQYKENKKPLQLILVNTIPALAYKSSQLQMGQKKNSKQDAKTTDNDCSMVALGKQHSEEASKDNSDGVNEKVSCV
Sequence of D(2) dopamine receptor (Homo sapiens) (P14416 whole entry, looked up): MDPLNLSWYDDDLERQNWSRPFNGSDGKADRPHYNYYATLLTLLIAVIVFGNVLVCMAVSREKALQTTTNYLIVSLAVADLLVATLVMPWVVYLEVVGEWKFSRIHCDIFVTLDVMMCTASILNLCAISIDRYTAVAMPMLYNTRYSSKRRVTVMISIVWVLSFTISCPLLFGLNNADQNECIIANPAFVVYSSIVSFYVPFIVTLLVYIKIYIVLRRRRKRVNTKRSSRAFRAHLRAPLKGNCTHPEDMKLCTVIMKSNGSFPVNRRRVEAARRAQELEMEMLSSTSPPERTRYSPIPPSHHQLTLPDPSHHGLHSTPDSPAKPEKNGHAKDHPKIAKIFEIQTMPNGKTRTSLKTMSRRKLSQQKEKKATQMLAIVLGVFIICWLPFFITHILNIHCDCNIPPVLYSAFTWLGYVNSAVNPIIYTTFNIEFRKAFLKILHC
Sequence of Gonadotropin-releasing hormone receptor (Homo sapiens) (P30968 whole entry, looked up): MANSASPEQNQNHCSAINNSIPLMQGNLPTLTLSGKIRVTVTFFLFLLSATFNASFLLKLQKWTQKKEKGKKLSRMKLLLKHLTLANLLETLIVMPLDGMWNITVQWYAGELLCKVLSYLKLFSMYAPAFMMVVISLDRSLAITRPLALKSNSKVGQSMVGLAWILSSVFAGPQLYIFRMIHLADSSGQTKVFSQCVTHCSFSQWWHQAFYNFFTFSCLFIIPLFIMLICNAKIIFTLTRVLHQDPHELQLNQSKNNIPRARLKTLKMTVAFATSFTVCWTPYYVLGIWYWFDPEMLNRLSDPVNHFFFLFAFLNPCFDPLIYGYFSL
Sequence of Beta-2 adrenergic receptor (Homo sapiens) (P07550 whole entry, looked up): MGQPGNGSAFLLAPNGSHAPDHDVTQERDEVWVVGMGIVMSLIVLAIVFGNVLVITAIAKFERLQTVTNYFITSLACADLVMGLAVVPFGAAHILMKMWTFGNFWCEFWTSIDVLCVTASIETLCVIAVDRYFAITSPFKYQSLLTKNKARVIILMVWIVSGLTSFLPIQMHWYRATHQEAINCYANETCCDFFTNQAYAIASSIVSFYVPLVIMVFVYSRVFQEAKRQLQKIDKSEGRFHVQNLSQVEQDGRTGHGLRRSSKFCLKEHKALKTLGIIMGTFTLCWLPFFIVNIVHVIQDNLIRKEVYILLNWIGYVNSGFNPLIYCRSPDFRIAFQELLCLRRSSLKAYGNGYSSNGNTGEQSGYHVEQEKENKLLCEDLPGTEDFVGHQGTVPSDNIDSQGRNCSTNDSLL
Sequence of Muscarinic acetylcholine receptor M1 (Homo sapiens) (P11229 whole entry, looked up): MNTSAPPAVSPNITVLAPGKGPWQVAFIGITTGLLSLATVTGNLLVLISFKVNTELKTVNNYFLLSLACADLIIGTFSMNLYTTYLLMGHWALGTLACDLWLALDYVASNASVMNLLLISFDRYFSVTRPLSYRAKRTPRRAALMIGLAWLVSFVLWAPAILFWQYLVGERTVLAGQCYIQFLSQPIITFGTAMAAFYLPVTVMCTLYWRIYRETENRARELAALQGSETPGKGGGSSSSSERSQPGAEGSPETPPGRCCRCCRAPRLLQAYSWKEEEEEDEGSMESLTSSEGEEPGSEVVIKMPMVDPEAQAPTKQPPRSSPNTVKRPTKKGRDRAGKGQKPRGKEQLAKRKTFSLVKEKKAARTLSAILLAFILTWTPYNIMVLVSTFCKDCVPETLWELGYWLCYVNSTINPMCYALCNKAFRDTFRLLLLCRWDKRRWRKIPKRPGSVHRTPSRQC

C=CCn1c(=O)n(CC=C)c(=O)n(CC=C)c1=O
inactive: Potency [1] | Potency [2] | outcome [3] | outcome [4] | Potency [5] | Potency [6] | Potency [7] | Potency [8] | Potency [9] | Potency [10] | Potency [11] | Potency [12] | Potency [13] | Potency [14] | Potency [15] | Potency [16] | Potency [17]

CC(=O)CC(=O)OC(C)(C)C
inactive: Potency [1] | Potency [2] | outcome [3] | outcome [4] | Potency [5] | Potency [6] | Potency [7] | Potency [8] | Potency [9] | Potency [11] | Potency [18] | Potency [12] | Potency [14] | Potency [19] | Potency [15] | Potency [16] | Potency [17]

CC1=CCC(=C(C)C)CC1
inactive: Potency [1] | Potency [2] | outcome [3] | outcome [4] | Potency [5] | Potency [6] | Potency [7] | Potency [8] | Potency [9] | Potency [10] | Potency [11] | Potency [18] | Potency [12] | Potency [13] | Potency [14] | Potency [19] | Potency [15] | Potency [16] | Potency [17]

C[C@H]1NCc2cc(-c3ccc4c(=O)c(C(=O)O)cn(C5CC5)c4c3OC(F)F)ccc21
inactive: activity, positive = activation [1] -0.2% [at 19 µM] | activity change [2] -2.08% [at 11.8 µM, hits give high values] | activation [3] -1.09% [at 15.8 µM] | activation [4] -0.804% [at 11.8 µM] | activation [5] -4.26% [at 13.5 µM] | activation [6] 0.634% [at 13.6 µM] | activity change, negative = cytotoxicity [7] -4.1% [at 13.5 µM] | activity change, negative = cytotoxicity [8] 2.66% [at 13.5 µM] | activity change, negative = cytotoxicity [9] -9.15% [at 13.5 µM] | activity, negative = inhibition [11] 1.4% [at 12.7 µM] | activation [18] -1.89% [at 15.9 µM] | activity, negative = inhibition [12] 19.5% [at 12.6 µM] | activation [14] -1.76% [at 19 µM] | activity change, negative = inhibition [15] 10.3% [at 19 µM] | activation [16] -2.66% [at 19 µM] | activity change, negative = inhibition [17] -0.31% [at 18.9 µM]

CC[C@H]1OC(=O)[C@H](C)[C@@H](O[C@H]2C[C@@](C)(OC)[C@@H](O)[C@H](C)O2)[C@H](C)[C@@H](O[C@@H]2O[C@H](C)C[C@H](N(C)C)[C@H]2O)[C@](C)(OC)C[C@@H](C)C(=O)[C@H](C)[C@@H](O)[C@]1(C)O
inactive: Potency [1] | Potency [2] | outcome [3] | outcome [4] | Potency [5] | Potency [6] | Potency [7] | Potency [8] | Potency [9] | Potency [10] | Potency [14] | Potency [19] | Potency [15] | Potency [16] | Potency [17]

CC1(C)S[C@@H]2[C@H](N=CN3CCCCCC3)C(=O)N2[C@H]1C(=O)O
inactive: Potency [1] | Potency [2] | outcome [3] | outcome [4] | Potency [5] | Potency [6] | Potency [7] | Potency [8] | Potency [9] | Potency [10] | Potency [11] | Potency [12] | Potency [13] | Potency [14] | Potency [19] | Potency [15] | Potency [17]

Nc1ccc(S(=O)(=O)O)c(N)c1
inactive: Potency [1] | Potency [2] | outcome [3] | outcome [4] | Potency [5] | Potency [6] | Potency [7] | Potency [8] | Potency [9] | Potency [11] | Potency [18] | Potency [12] | Potency [13] | Potency [14] | Potency [19] | Potency [15] | Potency [17]

Nc1ccccc1S(=O)(=O)c1ccccc1
inactive: Potency [1] | Potency [2] | outcome [3] | outcome [4] | Potency [5] | Potency [6] | Potency [7] | Potency [8] | Potency [9] | Potency [10] | Potency [11] | Potency [18] | Potency [12] | Potency [13] | Potency [14] | Potency [19] | Potency [15] | Potency [16] | Potency [17]

NNc1nnc(NN)c2ccccc12
inactive: Potency [1] | Potency [2] | outcome [3] | outcome [4] | Potency [5] | Potency [6] | Potency [7] | Potency [8] | Potency [9] | Potency [10] | Potency [18] | Potency [12] | Potency [13] | Potency [14] | Potency [19] | Potency [15] | Potency [16] | Potency [17]

CCC(C)(C)C(=O)O
inactive: Potency [1] | Potency [2] | outcome [3] | outcome [4] | Potency [5] | Potency [6] | Potency [7] | Potency [8] | Potency [9] | Potency [10] | Potency [11] | Potency [18] | Potency [12] | Potency [13] | Potency [14] | Potency [15] | Potency [16] | Potency [17]

CC(CN(C)C)C(C)(O)Cc1ccc(Cl)cc1 (configuration not stated)
inactive: Potency [1] | Potency [2] | outcome [3] | outcome [4] | Potency [5] | Potency [6] | Potency [7] | Potency [8] | Potency [9] | Potency [10] | Potency [11] | Potency [18] | Potency [12] | Potency [13] | Potency [16] | Potency [17]

O=C(NCC1CN(c2ccc(N3CCOCC3=O)cc2)C(=O)O1)c1ccc(Cl)s1 (configuration not stated)
inactive: Potency [1] | Potency [2] | outcome [3] | outcome [4] | Potency [5] | Potency [6] | Potency [7] | Potency [8] | Potency [9] | Potency [10] | Potency [11] | Potency [18] | Potency [12] | Potency [13] | Potency [15] | Potency [16] | Potency [17]

Cc1ccc(O)cn1
inactive: Potency [1] | Potency [2] | outcome [3] | outcome [4] | Potency [5] | Potency [6] | Potency [7] | Potency [8] | Potency [9] | Potency [11] | Potency [18] | Potency [12] | Potency [13] | Potency [14] | Potency [19] | Potency [15] | Potency [16] | Potency [17]

CC(C)(C#N)Nc1nc(Cl)nc(NC2CC2)n1
inactive: Potency [1] | Potency [2] | outcome [3] | outcome [4] | Potency [5] | Potency [6] | Potency [7] | Potency [8] | Potency [9] | Potency [10] | Potency [11] | Potency [18] | Potency [12] | Potency [13] | Potency [14] | Potency [15] | Potency [16] | Potency [17]
